Consider 27 compounds from PubChem BioAssay (EPA / NIEHS).

More than one record can exist for a structure, and the calls need not agree. Calls of active or inactive are those of the source. How the source made its calls: active means hit-call score of the fitted dose curve at least 0.9, where 1 is the maximum; inactive means score below 0.9.

Read-out in one test: Matrix Metallopeptidase 1 (MMP1), MMP1 (gene 4312)
The test is described as follows: BSK_hDFCGF_MMP1: BioMAP Diversity Plus: hDFCGF Assay for Matrix Metallopeptidase 1 (MMP1) Biomarker Activity (AID 2283064). The conditions noted are these: primary human foreskin fibroblasts; actives raise or lower the signal. In outline:
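Primary human foreskin fibroblasts in the hDFCGF system were dosed with test chemical, and MMP1 was measured by ELISA 24 h later. Values come from bidirectional curve fitting against the DMSO baseline.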
With `COc1cc2c(c(OC)c1OC)-c1ccc(OC)c(=O)cc1[C@@H](NC(C)=O)CC2`, the AC50 is 2.82 µM (active).
Regarding `OCCC(F)(F)C(F)(F)C(F)(F)C(F)(F)F`, the outcome was inactive.
Still for that read-out and setting: with `O=C(O)c1cccc(C(=O)O)c1` the entry was “inactive”.
As for `CNC(C)=O`, the result was inactive.
Same read-out and setting: next, `CCCCCCCC1CCC(=O)O1` (stereo not drawn): “inactive”; `O=C1CN(N=Cc2ccc([N+](=O)[O-])o2)C(=O)N1`: “inactive”.
`COS(C)(=O)=O`: the outcome was inactive.
On to `S=P(N1CC1)(N1CC1)N1CC1`, for which the outcome was inactive.
On to `C[C@@H](Oc1ccc(CNC(=O)c2cccnc2Oc2ccc3c(c2)OCO3)c(F)c1)C(=O)O`, for which the outcome was inactive.
Consider `O=c1[nH]cnc2c1ncn2[C@H]1CC[C@@H](CO)O1`, for which the outcome was inactive.

Read-out in a further test: Vascular cell adhesion molecule 1 (VCAM1), VCAM1 (gene 7412)
The experiment in a line: BSK_hDFCGF_VCAM1: BioMAP Diversity Plus: hDFCGF Assay for Vascular cell adhesion molecule 1 (VCAM1) Biomarker Activity (AID 2283065).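 On AC50: VCAM-1 protein level quantified by ELISA after 24 h chemical exposure.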 Particulars: primary human foreskin fibroblasts; actives raise or lower the signal. In outline: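 ELISA readout of VCAM-1 on human dermal fibroblast primary cultures, 24 h after chemical exposure. Gain or loss of signal fitted in both directions against DMSO baseline.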
Consider `OCc1c[nH]c2ccccc12`, for which the AC50 was 3.97 µM (active).
Consider `c1ccc2cc3ccccc3cc2c1`, for which the outcome was inactive.
As for `COc1cc(C(C)C)c2c(c1)S(=O)(=O)N(COc1cc(=O)n3cccc(OCCN4CCCCC4)c3n1)C2=O`, the AC50 was 2.72 µM (active).
For the compound `O=S(=O)(O)CCC(F)(F)C(F)(F)C(F)(F)C(F)(F)C(F)(F)C(F)(F)F`, the result was inactive.
Consider `Cc1nccn1-c1ccc(Sc2cccc(C3(C(N)=O)CCOCC3)c2)cc1`, for which the AC50 is 3.25 µM (active).
For the compound `CC(C)CC(C)O` (stereo not drawn), the outcome was inactive.
In the case of `NC(=O)NN=Cc1ccc([N+](=O)[O-])o1`, the result was inactive.
In the case of `c1ccc(C(O[C@@H]2CCCN(CCc3ccc4c(c3)OCO4)C2)c2ccccc2)cc1`, the AC50 is 8.8 µM (active).
Regarding `CCCCOC(=O)c1ccccc1`, the outcome was inactive.
Take `FC(F)(F)C(F)(F)C(F)(F)C(F)(F)C(F)(F)C(F)(F)I`: the AC50 was 48.3 µM (active) and the result was inactive.
For the compound `NC(=O)N1c2ccccc2C=Cc2ccccc21`, the result was inactive.
For `Cc1nc(-c2ccccn2)ncc1C(=O)Nn1cc(C)c2cc(F)ccc21`, the result was inactive.
On the same count and under the same terms, with `O=C(O)[C@H](O)[C@@H](O)C(=O)O` the entry was “inactive”.
For the compound `Cc1cccc(O)c1C`, the result was inactive.
Consider `C[Si](C)(C)C(F)(F)C(F)(F)C(F)(F)F`, for which the outcome was inactive.
Take `CCOC(N)=O`: the outcome was inactive.
For the compound `OC[C@H]1O[C@@H]2O[C@H]3[C@H](O)[C@@H](O)[C@@H](O[C@H]4[C@H](O)[C@@H](O)[C@@H](O[C@H]5[C@H](O)[C@@H](O)[C@@H](O[C@H]6[C@H](O)[C@@H](O)[C@@H](O[C@H]7[C@H](O)[C@@H](O)[C@@H](O[C@H]1[C@H](O)[C@H]2O)O[C@@H]7CO)O[C@@H]6CO)O[C@@H]5CO)O[C@@H]4CO)O[C@@H]3CO`, the result was inactive.
As to `COc1cc2c(c(OC)c1OC)-c1ccc(OC)c(=O)cc1[C@@H](NC(C)=O)CC2`, the AC50 is 2.32 µM (active).
With `OCCC(F)(F)C(F)(F)C(F)(F)C(F)(F)F`, the outcome was inactive.
In the case of `O=C(O)c1cccc(C(=O)O)c1`, the result was inactive.
Same read-out and setting: with `CNC(C)=O` the entry was “inactive”.
Turning to `CCCCCCCC1CCC(=O)O1` (stereo not drawn), the result was inactive.
With `O=C1CN(N=Cc2ccc([N+](=O)[O-])o2)C(=O)N1`, the outcome was inactive.
In the case of `COS(C)(=O)=O`, the outcome was inactive.
On the same count and under the same terms, next, `S=P(N1CC1)(N1CC1)N1CC1`: “inactive”; `C[C@@H](Oc1ccc(CNC(=O)c2cccnc2Oc2ccc3c(c2)OCO3)c(F)c1)C(=O)O`: “inactive”.
As to `O=c1[nH]cnc2c1ncn2[C@H]1CC[C@@H](CO)O1`, the outcome was inactive.
